Assay outcomes as filed in PubChem BioAssay.
HTT prom inh – Primary qHTS for Identification of Small Molecule Inhibitors of Huntingtin Promoter Activity; HEK293 HTT promoter firefly luciferase reporter, 24 h; 48,000 compounds, 0.93% hits; Potency, µM (titrated, usually from 57.5 µM), hits mostly inhibitors; AID 1508623, 2021; note: nearly all actives have a fitted effect of over 50% in size
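HEK293 cells carrying firefly luciferase reporters were seeded at 2,500 per well in Opti-MEM and cultured for 24 h. They were then treated with compounds at up to 57.5 uM final for 24 h at 37 degrees C before Dual-Glo luminescence readout.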
DRV1 agonist – qHTS for Agonists of Human Resolvin D1 Receptor DRV1. Probable G-protein coupled receptor 32 (Homo sapiens), O75388. CHO-K1 GPR32 beta-arrestin PathHunter luminescence, 90 min; zero percent set by DMSO-only wells. activation, % at 76.9 µM. 48,000 compounds, 2.5% hits;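 active = activation of at least 60% and not above a set upper limit, about 1 call in 100 departs from these limits; inconclusive = activation of 40% to 60%, or above that upper limit; inactive = activation under 40%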
Target sequence (O75388 whole entry, looked up): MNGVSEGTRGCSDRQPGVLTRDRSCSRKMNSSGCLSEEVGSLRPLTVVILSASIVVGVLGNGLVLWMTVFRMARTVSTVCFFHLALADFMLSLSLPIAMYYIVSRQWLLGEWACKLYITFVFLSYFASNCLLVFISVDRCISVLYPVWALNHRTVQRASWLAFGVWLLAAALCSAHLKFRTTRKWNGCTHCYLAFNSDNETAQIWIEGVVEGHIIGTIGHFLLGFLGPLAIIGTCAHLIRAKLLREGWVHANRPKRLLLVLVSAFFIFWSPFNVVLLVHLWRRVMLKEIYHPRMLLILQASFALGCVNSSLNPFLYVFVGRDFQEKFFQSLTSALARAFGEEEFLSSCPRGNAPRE
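Using DMSO wells as EC0, agonist-induced signal was taken as chemiluminescence from beta-Gal reconstituted upon beta-arrestin recruitment to GPR32 in CHO-K1 cells after 90 min compound treatment.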
p53null 39C kill – qHTS Screen for Compounds that Selectively Target Cancer Cells with p53 Mutations: Cytotoxicity of p53 Null Cells at the Nonpermissive Temperature. H1299 p53-null (neo) cells, 39C, ATPlite viability, 24 h. 55,000 compounds, 0.97% hits. Potency, µM (doses to about 46.1 µM), actives largely listed as cytotoxic. AID 904, 2007; note: nearly all actives have a fitted effect of over 50% in size
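Temperature-shift cytotoxicity format: compound titrations on p53-null or A138V-expressing H1299 cells held 24 hr at 39C, cell ATP then measured, AC50 from Hill model.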
HTT-AS promoter – Primary qHTS for Identification of Small Molecule Activators of Huntingtin-Antisense Promoter Activity. HEK293 HTT-AS promoter firefly luciferase reporter, 24 h; response scale: percent change from vehicle, -100% = no light. Potency, µM (doses to about 57.5 µM), actives largely listed as activators. 48,000 compounds, 0.24% hits. AID 1508624, 2021; note: nearly all actives have a fitted effect of over 55% in size
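Quantitative HTS used concentration series of up to 57.5 uM final on HEK293 luciferase reporter cells, 24 h at 37 degrees C. Readout was Dual-Glo firefly luminescence.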
p53null 32C kill – qHTS Screen for Compounds that Selectively Target Cancer Cells with p53 Mutations: Cytotoxicity of p53 Null Cells at the Permissive Temperature; H1299-neo p53 null cells, ATP luminescence, 24 h, 32C; Potency, µM (doses to about 46.1 µM), actives largely listed as cytotoxic; 55,000 compounds, 0.62% hits; AID 903, 2007; note: nearly all actives have a fitted effect of over 55% in size
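We seeded p53-null H1299-neo cells, incubated them overnight at 37C, and added compounds across a range up to 46 uM. After 24 hours at 32C, ATP reagent was applied for 20 min at room temperature and luminescence recorded.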
Large screens that a line does not name were inactive; ! = repeats disagree. Shown are actives, neighbours in structure and some others; about 3.9% of the full set was active somewhere. Unless noted, calls come from the whole dose curve; as a rule, active = well fitted curve in the direction sought with a large enough effect; inconclusive = small, poorly fitted or top-dose-only effect, or another doubt; inactive = no such curve, though single readings can be large; an effect the other way counts as inactive or inconclusive.

COc1ccc(Cn2c(CO)cnc2SCc2ccc(F)cc2)cc1	HTT prom inh 32µM, DRV1 agonist inconclusive
Cc1cc(O)c(-c2ccnc3cc(-c4ccccc4)nn23)cc1Cl	DRV1 agonist 90 (no result: p53null 39C kill, p53null 32C kill)
O=C(NC1CCCC1)c1ccc(CSc2nc3cccnc3n2Cc2cccc(F)c2)cc1	HTT prom inh inconclusive
CCn1cc(-c2ccnc3[nH]c(-c4cccc(CN(C)C)c4)cc23)c(-c2ccc(NC(=O)N(C)C)cc2)n1	HTT prom inh inconclusive (no result: DRV1 agonist, p53null 39C kill, p53null 32C kill)
CC(=O)Nc1ccc(S(=O)(=O)NCC2CCC(C(=O)NCc3ccccc3)CC2)cc1 (configuration not stated)	DRV1 agonist 98.8
Cc1cc2ccccc2n1CCNC(=O)c1cccc(Cl)c1	DRV1 agonist 116
COc1ccnc2[nH]cc(C(=O)C(=O)N3CCN(C(=O)c4ccccc4)C[C@@H]3C)c12	none (no result: DRV1 agonist, p53null 39C kill, p53null 32C kill)
N#Cc1c(-n2ncnc2-c2ccccc2Cl)sc2c1CCCCC2	HTT prom inh inconclusive
CN(Cc1ccccc1)C(=O)c1cccc(NC(=O)c2nsc3ccccc23)c1	p53null 39C kill 14µM, HTT-AS promoter inconclusive, p53null 32C kill inconclusive
Cc1c(Cl)ccc2sc(N3CCN(C(=O)C4CC4)CC3)nc12	DRV1 agonist 76
Cc1c(CNCCCc2ccccc2)c(C(=O)O)c(C)n1Cc1cccc(Cl)c1	none
O=c1c(NCCc2ccc(Cl)cc2)nccn1-c1ccccc1	DRV1 agonist 91
CC(C)(C)C(=O)Nc1nnc2n1CCS2	none
CCc1ccc(S(=O)(=O)Nc2cccc(-c3ccc(N4CCC(C)CC4)nn3)c2)s1	p53null 39C kill 12.6µM, p53null 32C kill 10µM (no result: HTT prom inh, HTT-AS promoter)
CC[C@H](CC[C@@H](C)[C@H]1CC[C@H]2[C@@H]3CC=C4C[C@@H](O)CC[C@]4(C)[C@@H]3CC[C@]12C)C(C)C	none (no result: DRV1 agonist, p53null 39C kill, p53null 32C kill)
Cc1ccc2[nH]cc(C(c3ccccc3)c3ccc(Cl)s3)c2c1 (configuration not stated)	HTT prom inh inconclusive, p53null 39C kill 25µM, p53null 32C kill 20µM
CCCCN(CCCC)c1nc(-c2ccccc2)nc2ccccc12	DRV1 agonist 110
COc1ccc(/C=C/C(=O)Nc2nc(-c3cccs3)ns2)cc1	none
Cc1c(Cl)cccc1NC(=O)c1cc(-c2cccs2)on1	DRV1 agonist 91
c1ccc(N2CCN(c3ncnc4c3nc3n4CCCC3)CC2)cc1	HTT prom inh 13µM, DRV1 agonist inconclusive
Cc1ccc(CCn2c3c(c4cc(Cl)ccc42)CN(C)CC3)cn1	none (no result: p53null 39C kill, p53null 32C kill)
Cc1cc(Nc2ncc3c(n2)N(C)C(=O)N(c2cc(NC(=O)c4cccc(C(F)(F)F)c4)ccc2C)C3)n(C)n1	HTT prom inh inconclusive (no result: DRV1 agonist, p53null 39C kill, p53null 32C kill)
Cc1ccc(C2NC(=O)c3n[nH]c(-c4cccs4)c32)cc1 (configuration not stated)	DRV1 agonist 120
C[C@@H]1CCN(C(=O)CC#N)C[C@H]1N(C)c1ncnc2[nH]ccc12	none (no result: DRV1 agonist, p53null 39C kill, p53null 32C kill)
Cn1c(=O)c2c(nc(NCCc3ccccc3)n2Cc2ccc(Cl)cc2)n(C)c1=O	HTT prom inh inconclusive, DRV1 agonist 73, p53null 39C kill inconclusive, p53null 32C kill inconclusive
CC(C)(C)c1ccc(-c2nc(SCCCOc3ccccc3)n3[nH]c(=O)cc3n2)cc1	p53null 39C kill inconclusive
CC(=O)c1ccc(S(=O)(=O)Nc2ccc(-c3ccc(N4CCCCC4)nn3)cc2)cc1	p53null 39C kill 15.8µM, p53null 32C kill inconclusive (no result: HTT prom inh, HTT-AS promoter)
O=C(Oc1ccc(Cl)cc1)c1cc(-c2ccc3c(c2)OCCO3)on1	none
C=Cc1ccc(Cn2c(C)c(CNCCc3ccc(OCC)cc3)c(C(=O)O)c2C)cc1	DRV1 agonist 68
CNCc1ccc(-c2[nH]c3cc(F)cc4c3c2CCNC4=O)cc1	none (no result: DRV1 agonist, p53null 39C kill, p53null 32C kill)
O=c1onc2cnc3ccccc3n12	DRV1 agonist 67.6 (no result: HTT prom inh, p53null 39C kill, HTT-AS promoter, p53null 32C kill)
C[C@]12CC[C@@H]3c4ccc(O)cc4CC[C@H]3[C@H]1C[C@@H](O)[C@H]2O	none (no result: DRV1 agonist, p53null 39C kill, p53null 32C kill)
O=Cc1ccc(O)c(O)c1O	none (no result: p53null 39C kill, p53null 32C kill)
Fc1ccc(-n2ncc3c(N4CCC(Cc5ccccc5)CC4)ncnc32)cc1	none
Cc1ccc(CNC(=O)CN(c2ccc(C(C)C)cc2)S(=O)(=O)c2c(C)n[nH]c2C)cc1	DRV1 agonist 83
CCOc1ccccc1C(=O)Nc1ccc2nc(N(CC)CC)cc(C)c2c1	none
CC(C)(C)c1ccc(C(=O)Nc2onc3c2CCCC3)cc1	HTT prom inh inconclusive, DRV1 agonist 88, p53null 39C kill inconclusive, HTT-AS promoter inconclusive, p53null 32C kill 16µM
Cc1ccc(-c2cc3nccc(-c4cc([N+](=O)[O-])ccc4O)n3n2)cc1	HTT prom inh inconclusive (no result: p53null 39C kill, p53null 32C kill)
O=C(Nc1cc2cc[nH]c2cn1)c1ccccc1	HTT-AS promoter inconclusive (no result: DRV1 agonist, p53null 39C kill, p53null 32C kill)
Cc1ccc(NC(=O)c2cc(-c3cccs3)on2)cc1C	HTT-AS promoter 8.9µM
Cc1cc(Nc2cccc(C(F)(F)F)c2)nc2ccc(NC(=O)c3cccnc3)cc12	HTT prom inh inconclusive, p53null 39C kill inconclusive, p53null 32C kill 28µM
Cc1cc(-c2ccc(CC(=O)Nc3ccc(-c4cccnc4)cc3)cc2)ccn1	HTT prom inh inconclusive (no result: DRV1 agonist, p53null 39C kill, p53null 32C kill)
Clc1ccc(C(c2ccccc2)c2c[nH]c3ccccc23)s1 (configuration not stated)	DRV1 agonist 107
CCCCC(CC)CNC(=O)CCCCCn1c(=O)[nH]c2ccsc2c1=O (configuration not stated)	DRV1 agonist 80
COC[C@@H](c1ccc(C(F)(F)F)cc1)N1CCN(C2(C)CCN(C(=O)c3c(C)ncnc3C)CC2)C[C@H]1C	HTT prom inh inconclusive (no result: p53null 39C kill, p53null 32C kill)
O=C(Cc1ccc(Cl)cc1)NCCc1csc2nc(-c3ccccc3F)nn12	DRV1 agonist 121
COC(=O)CSCc1nc(-c2ccc(C(=O)OC)cc2)oc1C	HTT prom inh 2µM
CCn1c(C(=O)NCCc2ccc(OC)c(OC)c2)cc2sc(Cl)cc21	HTT prom inh inconclusive
Cc1cc(NC(=O)CCNS(=O)(=O)c2ccc3c(c2)oc(=O)n3C)ccc1Br	none
COc1cccc(CNS(=O)(=O)c2ccc(N3CCCCS3(=O)=O)cc2)c1	HTT prom inh 15.8µM
CCOc1ccc2nc(N(Cc3cccnc3)C(=O)c3cccs3)sc2c1	HTT-AS promoter inconclusive
